The values that follow come from paper PMC5540273 (PLoS ONE, 2017).

Settings in all cases: concentration: 1 μM, replicates: in singlicate; n = 1
Experiment [1] deals with IRAK1.
The test system of experiment [2] is IRAK3.
Experiment [3] deals with IRAK4.
In experiment [4] the test system is ITK.
The test system of experiment [5] is JAK1(JH1domain-catalytic).
The test system of experiment [6] is JAK1(JH2domain-pseudokinase).
The subject of experiment [7] is JAK2(JH1domain-catalytic).
In experiment [8] the test system is JAK3(JH1domain-catalytic).
Experiment [9] concerns T1, JNK1.
T1 construct: gene MAPK8

Experiment [10] concerns T2, JNK2.
T2 construct: gene MAPK9
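Also: KINOMEscan kinase panel screen.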

As to `CCCCc1nn2ncccc2c1-c1ccnc(NC2CC2)n1` [GW684374], the “%Inh” value in experiment [1] came out at 28%; in experiment [2], 13%; in experiment [3], 12%; in experiment [4], 0%; in experiment [5], 7%; in experiment [6] it was 0%. For the same compound, the “%Inh” value in experiment [7] worked out at 0%; in [8], 0%; in [9] it was 63%; in experiment [10] it was 84%.
On to `CNc1nc(-c2ccc3c(N)n[nH]c3c2)cc(N2C[C@@H](C(=O)Nc3ccccc3)CC[C@H]2C)n1` [GSK2298859], for which the “%Inh” value in experiment [1] worked out at 0%; in [2], 0%; in [3], 8%; in experiment [4], 12%; in experiment [5], 0%; in experiment [6] it was 0%. Also, the “%Inh” value in [7] stood at 0%; in experiment [8], 0%; in experiment [9], 2%; in experiment [10], 15%.
Consider `CS(=O)(=O)Cc1ccc(Nc2nccc(-c3c(-c4cccc(NC(=O)C5CCCCC5)c4)nn4ncccc34)n2)cc1` [GSK350559], for which the “%Inh” value in experiment [1] worked out at 24%; in experiment [2] it was 3%; in experiment [3], 25%; in experiment [4], 6%; in [5], 0%; in experiment [6], 0%. In addition, the “%Inh” value in [7] turned out to be 16%; in experiment [8], 43%; in experiment [9], 43%; in experiment [10] it was 49%.
For `COc1ccc(Nc2nccc(NCCNC(=O)Nc3cc(C)ccc3C)n2)cc1` [GSK1379899], the “%Inh” value in [1] turned out to be 0%; in [2], 8%; in experiment [3], 3%; in experiment [4], 10%; in [5] it was 0%; in experiment [6] it was 0%. The “%Inh” value in [7] was found to be 16%; in experiment [8] it was 0%; in [9], 20%; in [10], 0%.
Take `CC(=O)c1c(C)c2cnc(Nc3ccn(C)n3)nc2n(C2CCCC2)c1=O`: the “%Inh” value was 11% in experiment [1]; 0% in [2]; 11% in [3]; 0% in experiment [4]; 0% in experiment [5]; 0% in experiment [6]. Also, the “%Inh” value was 0% in experiment [7], 9% in experiment [8], 8% in experiment [9] and 18% in [10].
Consider `COc1ccc(CSc2nnc(-c3ccc4nccn4c3)o2)cc1C(F)(F)F`, for which the “%Inh” value in experiment [1] was 44%; in experiment [2] it was 30%; in experiment [3], 38%; in experiment [4] it was 20%; in experiment [5], 0%; in experiment [6] it was 0%. Moreover, the “%Inh” value in [7] came out at 13%; in experiment [8], 1%; in experiment [9], 0%; in experiment [10], 0%.
With `COC(=O)c1cccc(NC(=O)NC2CCN(c3ccnc(Nc4ccc(OC)cc4)n3)C2)c1` (centres unmarked) [GSK1379746], the “%Inh” value stood at 35% in experiment [1]; 0% in experiment [2]; 23% in [3]; 13% in [4]; 14% in experiment [5]; 0% in [6]. Also, the “%Inh” value was 2% in experiment [7], 0% in [8], 37% in experiment [9] and 0% in [10].
For `COc1ccc(-c2coc3ccc(-c4nnc(C)o4)cc23)cc1`, the “%Inh” value is 0% in experiment [1]; 0% in experiment [2]; 9% in experiment [3]; 0% in [4]; 15% in experiment [5]; 0% in experiment [6]. Further, the “%Inh” value was found to be 3% in experiment [7], 0% in experiment [8], 0% in experiment [9] and 0% in [10].
In the case of `CSc1ccc(-c2nc3n(c2-c2ccncc2)CCC3)cc1` [SKF-105561], the “%Inh” value in experiment [1] came to 21%; in experiment [2], 0%; in experiment [3], 6%; in experiment [4] it was 12%; in [5] it was 8%; in experiment [6] it was 15%. For the same compound, the “%Inh” value in experiment [7] is 4%; in experiment [8], 0%; in experiment [9], 31%; in experiment [10] it was 49%.
In the case of `CCc1ccc(-c2ccc3c(c2)-c2n[nH]cc2S(=O)(=O)N3C)cc1`, the “%Inh” value in experiment [1] was determined as 0%; in experiment [2], 0%; in experiment [3], 0%; in experiment [4], 0%; in experiment [5], 18%; in experiment [6] it was 14%. Moreover, the “%Inh” value in experiment [7] is on record as 3%; in experiment [8] it was 0%; in experiment [9], 1%; in [10], 0%.
For the compound `Nc1cccc(-c2ccc3c(N)n[nH]c3c2)n1` [GSK2192730], the “%Inh” value is on record as 0% in [1]; 17% in experiment [2]; 4% in experiment [3]; 0% in experiment [4]; 14% in [5]; 65% in experiment [6]. Also, the “%Inh” value in experiment [7] is on record as 100%; in [8] it was 0%; in experiment [9], 0%; in experiment [10], 2%.
As to `Cc1ccccc1Cn1ccn2c(=O)cc(N3CCOCC3)nc12` [GSK2269905], the “%Inh” value in [1] is 0%; in experiment [2], 0%; in [3], 13%; in experiment [4], 20%; in experiment [5], 0%; in experiment [6] it was 0%. The “%Inh” value in [7] is on record as 0%; in [8], 0%; in experiment [9], 21%; in experiment [10], 20%.
For the compound `COc1ccc(CSc2nnc(-c3ccc4c(c3)CCO4)o2)cc1`, the “%Inh” value in experiment [1] is on record as 0%; in experiment [2], 0%; in experiment [3], 0%; in experiment [4] it was 8%; in [5], 18%; in experiment [6] it was 0%. Also, the “%Inh” value in experiment [7], in experiment [8], in experiment [9] and in [10] was 0% throughout.
Turning to `Nc1ncnc2occ(-c3ccc4c(c3)CCN4C(=O)Cc3cc(F)ccc3F)c12` [GSK2645446], the “%Inh” value in [1], in [2], in experiment [3], in [4], in experiment [5] and in [6] was 0% throughout. The “%Inh” value in experiment [7], in experiment [8], in experiment [9] and in experiment [10] was 0% each time.
As for `Cn1cncc1-c1cc2c(Nc3ccc(OCc4ccccc4)cc3)ncnc2cn1` [GW281179], the “%Inh” value in [1] was 30%; in [2] it was 1%; in experiment [3], 17%; in experiment [4], 12%; in [5] it was 14%; in experiment [6], 0%. Further, the “%Inh” value in experiment [7] was determined as 4%; in experiment [8] it was 0%; in [9], 13%; in experiment [10], 1%.
On to `O=c1cc(N2CCOCC2)nc2n(Cc3cccc(Cl)c3Cl)c3ccccc3n12` [GSK2299009], for which the “%Inh” value in experiment [1] is on record as 12%; in experiment [2], 15%; in experiment [3] it was 4%; in experiment [4] it was 13%; in experiment [5], 24%; in experiment [6], 0%. Further, the “%Inh” value worked out at 0% in [7], 0% in experiment [8], 7% in experiment [9] and 32% in experiment [10].
Take `O=c1cc(N2CCOCC2)nc2n(Cc3ccccc3F)ccn12` [GSK2297428]: the “%Inh” value is 0% in [1]; 0% in experiment [2]; 0% in experiment [3]; 15% in [4]; 10% in [5]; 0% in experiment [6]. Further, the “%Inh” value came out at 0% in [7], 0% in [8], 1% in [9] and 11% in experiment [10].
